This note sets out measurements from PMC7862700, “An all-to-all approach to the identification of sequence-specific readers for epigenetic DNA modifications on cytosine”.

What all share (test): DAPPL (digital affinity profiling via proximity ligation, sequencing); 10 mM Tris-HCl pH 7.5, 50 mM NaCl, 1 mM DTT, 4% glycerol, room temperature, 30 min; GST-TFs on glutathione beads, 16-mer random dsDNA library, 0.1% formaldehyde crosslink after washing; high values mean tight binding
Conditions in all cases: protein: recombinant; tags: N-terminal GST; dsDNA, one strand shown

One assay has as its target T1, ELK4 (Homo sapiens, UniProt P28324-2 1-405).
T1 sequence: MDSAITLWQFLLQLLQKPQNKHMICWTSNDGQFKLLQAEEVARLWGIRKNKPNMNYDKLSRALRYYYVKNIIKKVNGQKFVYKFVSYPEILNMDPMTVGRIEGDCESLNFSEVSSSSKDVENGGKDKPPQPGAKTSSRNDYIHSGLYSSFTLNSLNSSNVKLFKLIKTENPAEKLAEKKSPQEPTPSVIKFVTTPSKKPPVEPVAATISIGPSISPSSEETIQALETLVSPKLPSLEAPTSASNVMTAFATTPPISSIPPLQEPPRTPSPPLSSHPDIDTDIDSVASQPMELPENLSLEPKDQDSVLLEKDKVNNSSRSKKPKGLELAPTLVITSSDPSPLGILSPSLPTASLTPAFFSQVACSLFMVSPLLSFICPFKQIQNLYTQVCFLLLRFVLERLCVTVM
The procedure, abridged:
(§1)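 A tag-only sample was pooled with DNA-barcoded human transcription factors that had been expressed in yeast as GST fusions and captured on glutathione beads. The pools were incubated for 30 min at room temperature with 200 nmole of a random double-stranded 16-mer DNA library in Tris/NaCl/DTT/glycerol buffer, then washed, crosslinked with 0.1% formaldehyde, proximity-ligated (BsaI/T4 ligase, 1 h, 37 °C), PCR-amplified and sequenced on an Illumina NextSeq500. Binding signal is each hexamer's read frequency for a factor divided by its frequency for the tag-only sample.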

The target of a further assay is T2, ELF3 (Homo sapiens, UniProt P78545 1-371).
T2 sequence: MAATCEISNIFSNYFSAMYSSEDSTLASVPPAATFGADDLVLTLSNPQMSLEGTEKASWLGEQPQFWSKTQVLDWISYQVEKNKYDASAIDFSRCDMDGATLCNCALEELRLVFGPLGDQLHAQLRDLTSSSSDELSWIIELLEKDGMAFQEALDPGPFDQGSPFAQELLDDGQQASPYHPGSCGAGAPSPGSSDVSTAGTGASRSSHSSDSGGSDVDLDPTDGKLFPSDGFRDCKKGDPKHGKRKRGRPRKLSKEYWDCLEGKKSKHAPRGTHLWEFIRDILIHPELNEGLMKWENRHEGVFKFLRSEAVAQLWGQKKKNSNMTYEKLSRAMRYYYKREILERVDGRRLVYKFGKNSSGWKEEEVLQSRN
The procedure, abridged: as §1

The target in a further assay is ETV1 (Homo sapiens, UniProt P50549 1-477). The gist of the method: as §1
Sequence of ETV1 (P50549 whole entry): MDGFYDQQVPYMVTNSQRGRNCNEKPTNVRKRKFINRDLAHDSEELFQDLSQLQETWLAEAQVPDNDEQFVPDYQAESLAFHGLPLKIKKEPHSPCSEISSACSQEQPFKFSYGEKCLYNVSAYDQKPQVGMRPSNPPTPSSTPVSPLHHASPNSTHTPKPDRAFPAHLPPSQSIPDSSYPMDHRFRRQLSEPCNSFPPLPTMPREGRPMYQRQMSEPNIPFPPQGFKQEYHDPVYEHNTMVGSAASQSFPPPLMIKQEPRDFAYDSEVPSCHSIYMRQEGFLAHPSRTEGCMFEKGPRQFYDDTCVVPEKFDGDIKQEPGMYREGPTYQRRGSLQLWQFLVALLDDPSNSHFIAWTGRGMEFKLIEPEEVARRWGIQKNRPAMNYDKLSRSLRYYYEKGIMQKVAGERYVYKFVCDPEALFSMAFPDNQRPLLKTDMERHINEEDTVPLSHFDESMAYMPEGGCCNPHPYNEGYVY
A further assay deals with T3, ERF (Homo sapiens, UniProt P50548 1-548).
T3 sequence: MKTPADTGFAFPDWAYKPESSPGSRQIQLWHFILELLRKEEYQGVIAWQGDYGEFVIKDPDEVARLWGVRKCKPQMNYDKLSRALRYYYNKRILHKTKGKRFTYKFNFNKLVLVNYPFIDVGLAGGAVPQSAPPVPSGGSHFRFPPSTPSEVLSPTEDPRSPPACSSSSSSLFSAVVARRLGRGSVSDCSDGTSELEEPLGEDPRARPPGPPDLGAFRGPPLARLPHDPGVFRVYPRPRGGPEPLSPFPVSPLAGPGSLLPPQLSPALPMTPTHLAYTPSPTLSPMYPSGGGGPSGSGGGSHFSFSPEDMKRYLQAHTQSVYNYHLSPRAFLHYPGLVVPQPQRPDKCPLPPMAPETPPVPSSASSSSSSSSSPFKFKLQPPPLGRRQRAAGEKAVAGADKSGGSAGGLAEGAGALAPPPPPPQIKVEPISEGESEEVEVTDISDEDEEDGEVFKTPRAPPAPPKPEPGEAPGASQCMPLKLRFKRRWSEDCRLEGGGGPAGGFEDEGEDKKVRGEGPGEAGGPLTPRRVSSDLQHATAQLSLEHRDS
The gist of the method:
as §1

The next assay deals with T4, ETV3L (Homo sapiens, UniProt Q6ZN32 1-361).
T4 sequence: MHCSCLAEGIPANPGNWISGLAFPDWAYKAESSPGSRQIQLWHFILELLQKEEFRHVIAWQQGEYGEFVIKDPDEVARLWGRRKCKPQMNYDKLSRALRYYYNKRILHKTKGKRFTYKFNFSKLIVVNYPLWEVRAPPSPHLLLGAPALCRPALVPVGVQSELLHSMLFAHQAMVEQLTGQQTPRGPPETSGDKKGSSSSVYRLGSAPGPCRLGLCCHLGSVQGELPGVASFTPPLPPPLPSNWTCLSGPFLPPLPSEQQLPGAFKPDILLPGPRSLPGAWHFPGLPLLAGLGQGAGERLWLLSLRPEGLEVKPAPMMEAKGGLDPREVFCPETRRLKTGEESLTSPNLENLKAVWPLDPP
The gist of the method: as §1

The target of another assay is T5, ETS2 (Homo sapiens, UniProt P15036 1-469).
T5 sequence: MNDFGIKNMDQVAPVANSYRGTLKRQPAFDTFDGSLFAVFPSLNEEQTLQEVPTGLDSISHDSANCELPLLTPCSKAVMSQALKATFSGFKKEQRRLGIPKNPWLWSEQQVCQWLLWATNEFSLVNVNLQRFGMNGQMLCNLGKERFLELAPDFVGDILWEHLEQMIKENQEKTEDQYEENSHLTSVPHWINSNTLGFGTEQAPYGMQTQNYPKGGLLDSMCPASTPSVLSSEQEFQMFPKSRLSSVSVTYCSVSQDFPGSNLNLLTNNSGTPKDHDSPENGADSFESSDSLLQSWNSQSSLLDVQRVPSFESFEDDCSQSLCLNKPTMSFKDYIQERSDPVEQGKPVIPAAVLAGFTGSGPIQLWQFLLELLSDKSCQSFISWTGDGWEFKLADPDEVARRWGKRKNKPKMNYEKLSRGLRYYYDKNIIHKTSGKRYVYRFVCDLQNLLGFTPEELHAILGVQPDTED
The procedure, abridged:
as §1

The next assay has as its target T6, SPDEF (Homo sapiens, UniProt O95238 1-335).
T6 sequence: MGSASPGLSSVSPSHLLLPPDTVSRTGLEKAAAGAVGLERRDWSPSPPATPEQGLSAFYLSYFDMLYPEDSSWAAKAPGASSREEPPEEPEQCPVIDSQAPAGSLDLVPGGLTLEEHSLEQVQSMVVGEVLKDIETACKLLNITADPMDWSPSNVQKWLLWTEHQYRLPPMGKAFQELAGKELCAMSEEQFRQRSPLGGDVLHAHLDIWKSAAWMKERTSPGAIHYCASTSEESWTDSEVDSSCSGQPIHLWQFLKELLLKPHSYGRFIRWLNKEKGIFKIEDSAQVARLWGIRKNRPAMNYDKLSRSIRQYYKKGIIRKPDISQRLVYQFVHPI
The gist of the method:
as §1

In a further assay the target is T7, ETV7 (Homo sapiens, UniProt Q9Y603 1-341).
T7 sequence: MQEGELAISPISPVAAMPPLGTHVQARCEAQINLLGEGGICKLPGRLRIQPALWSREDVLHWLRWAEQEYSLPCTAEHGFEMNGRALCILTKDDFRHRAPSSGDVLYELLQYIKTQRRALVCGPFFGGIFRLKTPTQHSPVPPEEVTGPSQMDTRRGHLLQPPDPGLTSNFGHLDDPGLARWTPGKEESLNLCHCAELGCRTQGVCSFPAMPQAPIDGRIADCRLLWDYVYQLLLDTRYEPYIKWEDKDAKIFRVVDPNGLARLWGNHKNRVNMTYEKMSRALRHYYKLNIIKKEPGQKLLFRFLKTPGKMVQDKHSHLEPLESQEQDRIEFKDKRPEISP
The procedure, abridged:
as §1

The target of the next assay is T8, ETV3 (Homo sapiens, UniProt P41162-2 1-143).
T8 sequence: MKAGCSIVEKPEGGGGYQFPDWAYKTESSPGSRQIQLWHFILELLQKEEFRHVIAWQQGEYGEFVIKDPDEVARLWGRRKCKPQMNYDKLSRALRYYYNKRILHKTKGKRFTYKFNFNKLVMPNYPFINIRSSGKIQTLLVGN
The procedure, abridged:
as §1

Another assay concerns the target ETV6 (Homo sapiens, UniProt P41212 1-452). The procedure, abridged:
as §1

Sequence of ETV6 (P41212 whole entry): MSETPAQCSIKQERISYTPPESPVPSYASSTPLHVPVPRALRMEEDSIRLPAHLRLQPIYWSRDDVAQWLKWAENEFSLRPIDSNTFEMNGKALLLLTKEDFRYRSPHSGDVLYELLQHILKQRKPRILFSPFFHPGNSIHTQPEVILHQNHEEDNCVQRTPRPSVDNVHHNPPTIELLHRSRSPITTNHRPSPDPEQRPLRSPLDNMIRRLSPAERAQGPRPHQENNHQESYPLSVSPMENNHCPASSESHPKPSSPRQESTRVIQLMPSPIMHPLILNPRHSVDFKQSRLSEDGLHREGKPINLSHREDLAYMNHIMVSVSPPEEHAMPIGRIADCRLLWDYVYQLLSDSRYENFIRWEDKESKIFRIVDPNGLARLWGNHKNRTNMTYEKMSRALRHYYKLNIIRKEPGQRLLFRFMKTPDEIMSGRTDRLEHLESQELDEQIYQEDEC

TGATTA: the binding signal with ELK4 is 1.16 fold enrichment (6-mer frequency, TF over GST control); with ELF3 it was 1.18 fold enrichment (6-mer frequency, TF over GST control); with ETV1, 1.09 fold enrichment (6-mer frequency, TF over GST control); with ERF, 1.16 fold enrichment (6-mer frequency, TF over GST control); in the assay with ETV3L, 1.07 fold enrichment (6-mer frequency, TF over GST control); with ETS2, 1.03 fold enrichment (6-mer frequency, TF over GST control). The binding signal with SPDEF is 1.01 fold enrichment (6-mer frequency, TF over GST control); in the assay with ETV7 it was 1.05 fold enrichment (6-mer frequency, TF over GST control); with ETV3, 1.08 fold enrichment (6-mer frequency, TF over GST control); with ETV6 it was 1.06 fold enrichment (6-mer frequency, TF over GST control).
